Fewer than 10 of roughly 340,000 compounds were called active. Inconclusive results (about 2%) are left out. The list is a sample of the results. Unmarked numbers belong to inactive results. Calls follow the shape of the dose curve; as a rule, active = well fitted curve in the direction sought with a large enough effect; inconclusive = small, poorly fitted or top-dose-only effect, or another doubt; inactive = no such curve, though single readings can be large or run the other way.

The nature of the experiment: qHTS Assay for Modulators of miRNAs and/orActivators of miR-21.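 Also: % of control where 0% means no effect; miR-21 action dims this reporter so a rising signal means less miR-21 action.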 The note with it: HeLa miR-21 FLuc reporter, luciferase, 48 h; series mostly up to 38.3 µM; activity change, positive = activation: at the top concentration. An excerpt:
MLSCN Grant: 1 R21 NS059478-01 Assay Provider: Qihong Huang, The Wistar Institute NCGC Assay Overview: MicroRNAs (miRNAs) are endogenously encoded small (~20-25 nucleotides), nonprotein-coding RNAs that are involved in post-transcriptional repression of target messenger RNAs (mRNAs) (Le and Hannon, 2004). Estimated to be involved in the regulation of 30% of all protein-coding mRNAs (Filipowicz et al., 2008), miRNAs play a significant role in many biological processes including cellular differentiation and tissue development (Ghildiyal and Zamore, 2009).
NCGC Assay Protocol Summary: Reagents: HeLa cells stably expressing firefly luciferase (FLuc) under the control of a CMV promoter (upstream) and a miR-21 binding sequence directly downstream of the gene. These cells endogenously express miR-21. Control compounds used were compound C3 (provided by collaborator), N6-phenyladenosine (MP Biomedicals, 0215379625), and DMSO. Assay Summary: 6uL of HeLa miR-21-FLuc cells in assay buffer (DMEM, Invitrogen #21063-029; 10% FBS, HyClone #SH30071.03) were dispensed at 2000cells/well (3.3 x 10^5 cells/mL) into Greiner solid-white TC-treated 1536-well plates using a Multidrop Combi (Thermo Fisher Scientific). Plates were incubated for one hour at 37 degree Celsius, 95% humidity, 5% CO2. These assay plates were then treated with 23nL of compound or DMSO using a Kalypsys pin tool, which allows for delivery of a 24-point titration of each compound to the assay plate, with a final compound concentration ranging from approximately 40uM to 5pM. Assay plates were then incubated for 48 hours. After incubation, plates were allowed to come to RT for one hour prior to delivery of 3uL of 3X luciferase detection reagent. After a 15 minute incubation to allow for cell lysis, luciferase activity was measured using a ViewLux CCD imager (PerkinElmer), with an average exposure time of 2-12 seconds. Keywords: NIH Roadmap, MLPCN, MLSMR, qHTS, miR-21, microRNA, firefly luciferase, FLuc.
With `CCCN1CCN(CCCNC(=O)c2cnn(-c3ccc(C)cc3)c2-n2cccc2)CC1`, the “activity change, positive = activation” value is 1.18%.

Turning to `CCCCN(CC)C(=O)c1c[nH]c2ccc(S(=O)(=O)Nc3cccc(OC)c3)cc2c1=O`, the “activity change, positive = activation” value was 23%.

With `Cc1c(-c2nc(-c3ccc4c(c3)OCO4)no2)nnn1-c1ccc(Br)cc1F`, the “activity change, positive = activation” value is -18%.

`O=C(NCc1cccnc1)C(=O)NCC(c1cccnc1)N1CCN(c2ccccc2)CC1` (configuration not stated): the “activity change, positive = activation” value is -6.67%.

For the molecule `Cc1ccccc1C(=O)NCc1nc(-c2ccc(Cl)cc2)no1`, the “activity change, positive = activation” value was 8.3%.

Take `CCOc1ccc(NC(=O)Cn2c(=O)n(CCCC(=O)NCc3ccc4c(c3)OCO4)c(=O)c3ccccc32)cc1`: the “activity change, positive = activation” value was 2.53%.

On to `CCOc1ccc(Nc2oc(/C=C/c3ccc(F)cc3)nc2C#N)cc1`, for which the “activity change, positive = activation” value is -7.27%.

As to `CCOc1ccc(OCC)c(NC(=O)c2cc(C)nc3c2c(C)nn3-c2cccc(Cl)c2C)c1`, the “activity change, positive = activation” value was -0.924%.

As for `COC(=O)c1ccc(NC(=O)CCc2c(C)nc3c(c(C)nn3-c3ccc(C)cc3)c2C)cc1`, the “activity change, positive = activation” value is -1.39%.

For the molecule `COc1cc(Cl)c(NC(=O)CC(C)S(=O)(=O)c2cc3c(cc2C)NC(=O)CO3)c(OC)c1` (configuration not stated), the “activity change, positive = activation” value is -10.4%.

Take `Cc1ccc(CN2CCc3nc(N4CCN(C)CC4)ncc3C2)cc1`: the “activity change, positive = activation” value was -0.868%.

As to `CCOC(=O)c1ccc2c(c1)N(Cc1cccc(OC)c1)C(=O)c1ccccc1S2(=O)=O`, the “activity change, positive = activation” value was 1.39%.

As for `COc1ccc(Cc2nc3ccc(C(=O)NCc4ccccc4C)cc3o2)cc1`, the “activity change, positive = activation” value was 2.75%.

For the molecule `CCOC(=O)c1c(C)[nH]c(CCC(=O)NCCCN2CCN(c3cccc(Cl)c3)CC2)c1C`, the “activity change, positive = activation” value was 26.2%.

Regarding `Cc1ccc(SCC(=O)Nc2ccc3oc(-c4ccccc4F)nc3c2)cc1`, the “activity change, positive = activation” value is -21.4%.

As to `CN(C(=O)CSc1nc2ccccc2n1Cc1ccccc1C#N)c1ccccc1`, the “activity change, positive = activation” value is 9.67%.

Consider `CCc1nnc(SCc2nc(-c3cccc(C)c3)oc2C)c2cc3sc(C)cc3n12`, for which the “activity change, positive = activation” value is 0.608%.

For `COc1ccccc1N1CCN(c2ncnc3onc(-c4ccc(F)cc4)c23)CC1`, the “activity change, positive = activation” value is -4.41%.

Consider `CC(C)Oc1ccc(CNC(=O)C2CCN(c3nc4ccccc4n(C)c3=O)CC2)cc1`, for which the “activity change, positive = activation” value is 1.16%.

Regarding `CC(C)c1ccc(NS(=O)(=O)c2ccc3[nH]cc(C(=O)NC4CCCC4)c(=O)c3c2)cc1`, the “activity change, positive = activation” value is 3.86%.

With `Cc1ccc(-n2nc(C)c3c(C)cc(=O)n(CC(=O)Nc4ccc(C(C)C)cc4)c32)cc1`, the “activity change, positive = activation” value is 0.922%.

Consider `O=C(NCCCO)c1nn(-c2ccc(Cl)cc2)nc1CO`, for which the “activity change, positive = activation” value was 4.39%.

In the case of `COc1ccccc1CNC(=O)CCCn1c(=O)c2ccccc2n(CC(=O)Nc2ccc(C)cc2Cl)c1=O`, the “activity change, positive = activation” value is 2.72%.

On to `COc1cccc(-n2c(=O)c3c(C)c(C(=O)N(C)C)sc3n(Cc3cccc(C)c3)c2=O)c1`, for which the “activity change, positive = activation” value is -7.64%.

In the case of `CCOc1cccc2sc(N3CCN(C(=O)C4CC4)CC3)nc12`, the “activity change, positive = activation” value was -4.33%.

As to `CCc1nn(CC(=O)N2CCN(c3ccc(Cl)cc3)CC2)c(=O)c2cc3occc3n12`, the “activity change, positive = activation” value is -1.09%.

Turning to `CSc1ncc(C(=O)NCc2ccccc2Cl)c(C(F)(F)F)n1`, the “activity change, positive = activation” value was -5.83%.

For `COc1ccc(CC(=O)Nc2nnc3n2CCS3)cc1OC`, the “activity change, positive = activation” value is -0.241%.

Turning to `Cc1ccc(-c2nn(CCC(=O)Nc3ccc(Cl)c(Cl)c3)c(=O)c3ccccc23)cc1`, the “activity change, positive = activation” value is 4.57%.

As to `CCC(=O)Nc1ccccc1-c1nc2ccccc2n(CC(=O)Nc2ccc(C)c(C)c2)c1=O`, the “activity change, positive = activation” value was -3.9%.

Consider `CCN1CCc2nc3sc(C(=O)Nc4ccccc4OC(F)(F)F)c(N)c3cc2C1`, for which the “activity change, positive = activation” value is 26.3%.

As for `CCOC(=O)c1cc(NC(=O)c2ccc(F)cc2)c(=O)n2c1oc1ccccc12`, the “activity change, positive = activation” value was -9.24%.

As to `CCOc1ccc(N(CC)S(=O)(=O)N2CCCC(C(=O)NCc3ccc(SC)cc3)C2)cc1` (configuration not stated), the “activity change, positive = activation” value was 27.8%.

With `COc1ccc(CNC(=O)CSc2n[nH]c(-c3ccc(F)cc3)n2)cc1`, the “activity change, positive = activation” value is 17.4%.

In the case of `COc1ccc(CN2C(=O)C(NC(=O)c3cccc(C)c3)(C(F)(F)F)N=C2c2ccccc2)cc1` (configuration not stated), the “activity change, positive = activation” value was -0.25%.

Turning to `Cc1c(Cl)cccc1NC(=O)C(=O)NCCc1csc2nc(-c3ccccc3F)nn12`, the “activity change, positive = activation” value was 21.8%.

As for `COCCNC(=O)CSc1c(C)cnc2c1c(=O)n(C)c(=O)n2C`, the “activity change, positive = activation” value is -1.95%.

As to `O=C(c1ccccc1F)N1CCC(c2nc3c(nnn3Cc3cccc(F)c3)c(=O)[nH]2)CC1`, the “activity change, positive = activation” value is -3.46%.

On to `COc1ccc(OC)c(NC(=O)CSC2=Nc3ccccc3C3=NC(CC(=O)NCc4ccc(F)cc4)C(=O)N23)c1` (configuration not stated), for which the “activity change, positive = activation” value is 0.599%.

`COc1ccccc1-c1nnc(SCC(N)=O)o1`: the “activity change, positive = activation” value was -43.6%.

Take `COc1cc(NS(=O)(=O)c2ccc3c(c2)OCC(C(=O)N2CCCC2)O3)cc(OC)c1` (configuration not stated): the “activity change, positive = activation” value was 8.58%.

Regarding `Cc1ccc(C)c(NC(=O)CSC2=Nc3ccccc3N=C(c3ccc(F)cc3)C2)c1`, the “activity change, positive = activation” value was 4.67%.

On to `Cc1cc(C)cc(NC(=O)Cc2csc(C)n2)c1`, for which the “activity change, positive = activation” value was -1.74%.

Regarding `CCc1nccn1S(=O)(=O)c1cc(Br)ccc1Br`, the “activity change, positive = activation” value was -2.49%.

`CC(=O)Nc1ccc(NC(=O)CSc2nnc3c4cc(Br)ccc4n(C)c3n2)cc1`: the “activity change, positive = activation” value is -3.89%.

For `Cc1ccc(C)c(CNC(=O)c2cc3ccccn3n2)c1`, the “activity change, positive = activation” value was 0.252%.

With `Cc1ccc(C)c(Cn2c(C)c(CNCc3ccc(F)cc3)c(C(=O)O)c2C)c1`, the “activity change, positive = activation” value was 4.63%.

On to `CCOC(=O)c1ccc(NC(=O)CSc2nc3c([nH]c4ccccc43)c(=O)n2C)cc1`, for which the “activity change, positive = activation” value was -6.03%.

Regarding `CCc1ccc(-n2nnc(-c3nc(-c4ccccc4)no3)c2C)cc1`, the “activity change, positive = activation” value was -68.1%.

For `O=C(NCCCN1CCN(c2cccc(Cl)c2)CC1)c1nnc(Cc2ccc(F)cc2Cl)o1`, the “activity change, positive = activation” value is 23.8%.

In the case of `CCNC(=O)CC1C(=O)N(c2ccc(F)cc2)C(=O)N1Cc1ccc(C)cc1` (configuration not stated), the “activity change, positive = activation” value was 3.25%.

As for `CCOC(=O)c1[nH]c(C)c(CCC(=O)NCc2ccccc2C)c1C`, the “activity change, positive = activation” value was 0.547%.

Source of the values: PubChem BioAssay AID2288 (National Center for Advancing Translational Sciences (NCATS), 2010).
